High-throughput results (PubChem)
FMDV antiviral: foot and mouth disease virus antiviral activity. FMDV antiviral cell-based qHTS. Potency, µM (top dose mostly 57.9 µM), for the others: at the highest dose activity change, negative = inhibition, usual class: inhibitors. actives 1.2% (n = 410,000). AID 1159524; calls by dose curve; tested in HEK293T cells; also: read-out not given here; potency is read from the fitted curve at half-maximal effect; nearly all actives have a fitted effect of over 45% in size
HCV inhibitor: HCV inhibition; Huh7.5.1 HCVcc-Cre infection, luciferase reporter, 44 h; Potency, µM (top dose mostly 41.8 µM), without a hit: top-dose activity change, negative = inhibition, hits mostly inhibitors; actives 3.4% (n = 340,000); also: potency is read from the fitted curve at half-maximal effect
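1,000 cells/well; 4 h culture; + compound; + HCVcc-Cre (~0.5 moi); 44 h; luciferase substrate, RT 15 min; read 15 sec.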
HCMV inh: inhibitors of human cytomegalovirus. actives 4.5% (n = 410,000). HFF cells, HCMV-luciferase reporter, 72 h; active compounds read low. activity change, negative = inhibition, % at 57.5 µM; in the data active = activity change below about -60%; inconclusive = no clear call, values can overlap the other calls; inactive = above about -39%
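After 16 h attachment at 37C, HFF cells received test compound and HCMV-luciferase (1 PFU/cell); reporter luminescence read 72 h later, data normalized against buffer-only and known inhibitor Salinomycin.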
AmpC inh detg: blocks E. coli AmpC beta-lactamase in detergent assay; P00811; AmpC hydrolysis of nitrocefin, absorbance 480 nm, 0.01% Triton; Potency, µM (doses to about 114 µM), inactives show at the top dose activity change, negative = inhibition, usual class: inhibitors; actives 0.041% (n = 370,000); AID 485294;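 also: potency is read from the fitted curve at half-maximal effect; 0% = no-compound wells and -100% = no-enzyme wells; nearly all actives have a fitted effect of over 25% in size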
Target sequence (P00811 whole entry, looked up): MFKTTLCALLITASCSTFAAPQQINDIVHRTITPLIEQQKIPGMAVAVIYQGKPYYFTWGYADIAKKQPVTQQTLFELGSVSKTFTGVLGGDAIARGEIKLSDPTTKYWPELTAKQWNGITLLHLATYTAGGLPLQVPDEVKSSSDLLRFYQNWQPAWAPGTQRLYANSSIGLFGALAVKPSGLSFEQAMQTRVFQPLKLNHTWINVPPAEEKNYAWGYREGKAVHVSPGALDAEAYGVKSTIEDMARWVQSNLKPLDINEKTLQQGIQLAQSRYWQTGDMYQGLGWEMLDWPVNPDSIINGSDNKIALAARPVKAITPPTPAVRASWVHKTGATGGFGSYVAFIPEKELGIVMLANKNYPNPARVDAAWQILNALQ
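AmpC (5.3 nM in the dispensed reagent) in 20 mM phosphate pH 7.0 with 0.01% (detergent screen) or 0.0001% Triton X-100 was preincubated with compounds for 15 min at room temperature. Nitrocefin was then added from an 800 uM solution, and hydrolysis was followed at 480 nm.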
AmpC inh no detg: AmpC beta-lactamase inhibition without detergent | P00811 | AmpC nitrocefin hydrolysis, absorbance 480 nm, 0.0001% Triton | Potency, µM (titrated, usually from 57.1 µM), without a hit: top-dose activity change, negative = inhibition, actives largely listed as inhibitors | actives 0.52% (n = 330,000) | AID 485341;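 also: potency is read from the fitted curve at half-maximal effect; plate controls were no compound for no effect and no enzyme for full effect; nearly all actives have a fitted effect of over 20% in size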
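AmpC (5.3 nM in the dispensed reagent) in 20 mM phosphate pH 7.0 with 0.01% (detergent screen) or 0.0001% Triton X-100 was preincubated with compounds for 15 min at room temperature. Nitrocefin was then added from an 800 uM solution, and hydrolysis was followed at 480 nm.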
Active calls of the source: *; ? = inconclusive; · = not tested or not shown; + = active, no number; ! = not active in a repeat; [ ] = dose if it differs, or a comment. In the library only some 7.3% were active in any assay of this set; here they are far more common. Unless noted, calls follow the shape of the dose curve; as a rule, active = well fitted curve in the direction sought with a large enough effect; inconclusive = small, poorly fitted or top-dose-only effect, or another doubt; inactive = no such curve, though single readings can be large; an effect the other way counts as inactive or inconclusive. Unless noted, % is scaled to controls: 0 for no effect and ±100 for the full control effect.

SMILES	FMDV antiviral	HCV inhibitor	HCMV inh	AmpC inh detg	AmpC inh no detg
Cc1cnccc1NC(=O)c1cccs1	-12%	-26%	-62*	8%	-12%
COc1ccc(-n2c(-c3ccc(Cl)cc3)c[n+]3c2CCCCC3)cc1	0%	-8%	-80*	-13%	1%
C=CCn1c(SCC(=O)Nc2cc(NC(C)=O)ccc2OC)nnc1-c1ccccn1	-15%	-2%	37	-7%	-15%
CCN(CC(=O)Nc1ccc2c(c1)OCO2)Cc1nc2ccccc2c(=O)[nH]1	10%	-14%	-100*	?	-1%
Cc1ccc(C(=O)N/N=C/c2c(O)ccc3ccccc23)cn1	20%	4.5µM*	-97*	-4%	-11%
CCC(=O)Nc1cc(-c2nn(C)c(=O)c3ccccc23)ccc1N1CCOCC1	13%	?	68	-1%	-7%
CN(Cc1ccccc1F)c1nc(-c2cccs2)nc2ccccc12	?	?	-60*	-8%	5%
O=C(Nc1ccc(Br)cc1)c1ccc(Cl)c(S(=O)(=O)N2CCCCCC2)c1	28µM*	·	-32	1%	·
CCOC(=O)C(Cc1ccccc1)(Nc1ccccc1OC)C(O)c1ccccc1Br (centres undefined)	·	·	-5	·	·
CCC(=NCCc1ccccc1)c1c(O)[nH]c(=O)[nH]c1=O	-16%	0.32µM*	28	-6%	-5%
Cc1csc(SCC(=O)N2CCOc3ccc(C(O)C4CCCCC4)cc3C2)n1 (centres undefined)	-4%	·	·	·	·
CCCCC(=O)Nc1cccc(-c2nc3ccccc3s2)c1	31%	·	26	23%	·
CC(=O)N(CCC(Cc1ccccc1)c1ccc2c(c1)OCO2)Cc1ccc(Cl)cc1 (centres undefined)	?	11µM*	-33	-10%	41%
CCN(C(=O)COC(=O)c1c(C)c(-c2ccccc2)nc2ccccc12)C1CCS(=O)(=O)C1 (centres undefined)	-25%	13µM*	3	?	64%
Cc1cc2nc(-c3ccc(F)cc3)c(CC3CCCCC3)n2c(C)c1Br	-7%	·	10	·	·
CN1CCN(Cc2cc(=O)oc3cc4c(cc23)CCC4)CC1	11%	?	2	-9%	2%
CN(C)c1cccc(CNC(=O)c2csc(COCCO)n2)c1	-5%	·	16	·	·
Cc1ccc(NC(=O)c2cc(=O)c3ccccc3o2)cc1S(=O)(=O)N1CCOCC1	-25%	?	-3	0%	-14%
CC(C)N(C(=O)Cn1cc(SCC(=O)Nc2ccccc2C(F)(F)F)c2ccccc21)C(C)C	0%	·	-13	-3%	·
COc1cc(/C=C/c2ccc3c(Br)cc(Br)c(O)c3n2)ccc1O	?	8.9µM*	-100*	3%	-60%
CCN(C(=O)COC(=O)c1cc(-c2ccc(C)o2)nc2ccccc12)C1CCS(=O)(=O)C1 (centres undefined)	16%	-28%	-5	-3%	147%
Cc1onc(-c2ccccc2Cl)c1C(=O)Oc1ccccc1F	-16%	·	-12	1%	·
COc1cccc(C(C[N+](=O)[O-])c2c(C)[nH]n(-c3ccccc3)c2=O)c1 (centres undefined)	-9%	10%	7	-12%	-42%
COc1ccc(-c2nc(CSCC(=O)NCc3ccccc3Cl)c(C)o2)cc1OC	?	·	-13	?	·
COc1ccc(S(=O)(=O)N(C)C)cc1NCC(=O)Nc1ccc(Br)c(C)c1	-18%	10µM*	?	-4%	-40%
SMILES	FMDV antiviral	HCV inhibitor	HCMV inh	AmpC inh detg	AmpC inh no detg
CCC(=O)N1CC2(C1)CN(C(=O)c1ccccn1)[C@H](CO)c1c2c2ccc(OC)cc2n1C	·	·	21	·	·
Cn1c(=O)c2[nH]c(CCCCCc3nc4ccccc4[nH]3)nc2n(C)c1=O	-8%	13%	6	·	·
COc1ccc2sc(-c3ccccc3OC)c(-c3ccc(OC)c(F)c3)c2c1	-21%	?	0	10%	-26%
Cc1cccc(C)c1OCc1cc(C(=O)N(Cc2c(C)nn(C)c2C)C2CC2)no1	20µM*	10µM*	0	-8%	149%
CCOc1ccc(-c2nc(CSCC(=O)N3CCN(c4cccc(OC)c4)CC3)c(C)o2)cc1	20µM*	13µM*	-77*	1%	173%
COc1ccc(C(=O)NCC(c2cccs2)N2CCOCC2)cc1OC (centres undefined)	-11%	-9%	-6	?	-11%
CC(C)(C)n1nc2c(c1NC(=O)c1cc([N+](=O)[O-])ccc1Cl)CS(=O)(=O)C2	?	1%	+	0%	-7%
Cc1nc(C)c(-c2ccc(SCC(=O)Nc3ccc(Br)cc3)nn2)s1	-17%	·	-69*	-10%	·
CC(=O)Nc1ccc(NC(=O)c2nc(S(=O)(=O)Cc3cccc(C)c3)ncc2Cl)cc1	20µM*	?	-101*	-5%	0%
CCOC(=O)c1nn(-c2cccc(OC)c2)c2nc(Nc3ccccc3)cc(=O)n12	-29%	11µM*	22	?	173%
COc1ccc(/C=C2/CCc3ccccc3C2=O)cc1OC	-1%	?	?	?	39%
COc1ccccc1C1CN(CC(=O)N2CCC(N3CCOCC3)CC2)Cc2ccccc2O1 (centres undefined)	5%	·	·	·	·
Nc1nc2ncccc2cc1C(=O)NC1CCCCC1	0%	·	-15	·	·
CC(=NNC(=S)Nc1cccc(Cl)c1)c1ccccn1	-9%	?	-97*	·	·
COCCN1CCN(C(=O)c2cnn(-c3nccc(-c4ccccc4F)n3)c2-c2ccco2)CC1	0%	·	·	·	·
COc1cc(C2NC(=O)c3ccccc3O2)cc(OC)c1OC (centres undefined)	-10%	-8%	8	-12%	-12%
Cc1ccc(N/C(N)=N/c2nc(CSc3nnc(C)s3)cc(=O)[nH]2)c(C)c1	-7%	-14%	-88*	6%	-19%
Cc1ccccc1-c1nc(CN2CCC(C(=O)NCCCN3CCCC3)CC2)c(C)o1	0%	14µM*	-17	?	105%
COc1cc(CNC(C)c2ccccc2)cc(Br)c1OCc1ccc(F)cc1 (centres undefined)	-30%	22µM*	?	?	40%
COc1ccc(CN(C)S(=O)(=O)c2nnc(NC(=O)C(C)C)s2)cc1OC	?	·	0	15%	·
CCOC(=O)c1cnc(SCC(=O)Nc2sc(C)c(C)c2C#N)nc1N	-8%	-10%	-64*	?	93%
N#Cc1ccc(OCC(O)CN2CCN(c3ncc(C(F)(F)F)cc3Cl)CC2)cc1 (centres undefined)	-29%	?	-72*	-3%	88%
Cc1cc(C)c(S(=O)(=O)NCCc2sc3nc(-c4ccc(F)cc4)nn3c2C)c(C)c1	30%	·	-60*	4%	·
